Assay outcomes: PubChem BioAssay, several laboratories
A selection: hits, their analogues and other compounds. The true share with any hit is near 3.5%.
Rv3671c inh – Rv3671c serine protease inhibitors, primary screen, biochemical, fluorescence polarization, M. tuberculosis H37Rv | P9WHR9 | inhibition, % at 5.96 µM | 0.048% of 320,000 active | AID 2606, 2010; in the data active = inhibition above about 38%;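 also: extracellular domain of Rv3671c used as enzyme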
FBA Mtb inh – Mtb FBA enzyme inhibitors, primary screen, biochemical, fluorescence, strain H37Rv | purified M. tuberculosis FBA, fluorescence read-out | 2.3% of 360,000 active | inhibition, % at 1 µM | Fructose-bisphosphate aldolase (Mycobacterium tuberculosis (strain ATCC 25618 / H37Rv)), …; in the data active = inhibition above about 27%
UGM FP inh – M. tuberculosis UGM enzyme inhibitors, primary screen, biochemical, fluorescence polarization, single point; UDP-galactopyranose mutase (Mycobacterium tuberculosis (strain ATCC 25618 / H37Rv)), …; AID 504406, 2011; 0.06% of 320,000 active; inhibition, % at 10 µM; purified UGM, fluorescence polarization probe displacement; in the data active = inhibition above about 10%, passing the limit was not always enough
Target sequence (P9WIQ1 whole entry, looked up): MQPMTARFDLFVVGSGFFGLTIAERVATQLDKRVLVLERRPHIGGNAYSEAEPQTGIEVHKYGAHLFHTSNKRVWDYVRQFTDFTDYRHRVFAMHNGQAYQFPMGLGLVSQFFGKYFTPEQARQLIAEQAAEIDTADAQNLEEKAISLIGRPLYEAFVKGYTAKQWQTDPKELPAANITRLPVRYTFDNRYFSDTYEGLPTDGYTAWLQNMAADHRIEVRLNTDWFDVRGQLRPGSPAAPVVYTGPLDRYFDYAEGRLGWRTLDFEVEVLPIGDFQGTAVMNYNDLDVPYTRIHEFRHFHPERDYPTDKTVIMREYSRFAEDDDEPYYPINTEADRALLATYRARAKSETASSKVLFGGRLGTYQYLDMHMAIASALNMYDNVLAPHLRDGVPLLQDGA
GDH-TPI inh – GDH-TPI coupling enzyme inhibitors, primary screen, artefact control for M. tuberculosis FBA inhibitor project, biochemical, absorbance, full deck. GDH-TPI coupled enzyme counterscreen, NADH absorbance. inhibition, % at 4.8 µM. 1.2% of 360,000 active; in the data active = inhibition above about 30%
Each line names hits and unclear results; the compound was inactive in the other large screens.

O=C(/C=C/c1ccc2c(c1)OCO2)Nc1nc(-c2ccc(F)cc2F)cs1	none (no result: FBA Mtb inh, GDH-TPI inh)
CCC(Oc1ccccc1)C(=O)NC1C(=O)N2C1SC(C)(C)C2C(=O)O (stereo unspecified)	none
COCCn1c(-c2ccc(OC)cc2)c(-c2ccc(OC)cc2)oc1=O	FBA Mtb inh 131
CCOc1ccc(NC(=O)C(C)Oc2ccc(C#N)cc2)cc1S(=O)(=O)N1CCCC1 (stereo unspecified)	none
OCCN1CCN(c2ncnc3c2sc2nc(N4CCOCC4)c4c(c23)CCC4)CC1	GDH-TPI inh 44
Cc1cccc(C2=NN(c3ccc(Br)cc3)[C@@H](C(=O)N3CCOC3=O)[C@@H]2c2ccccc2)c1	FBA Mtb inh 28 (no result: Rv3671c inh, UGM FP inh)
Cc1nc2ccccn2c1C(=O)N/N=C/c1ccccc1[N+](=O)[O-]	none
CCCCCCN(C(=O)CCCCCN1C(=O)NC(c2ccc([N+](=O)[O-])cc2)C(C(=O)OCc2ccccc2)=C1C)C(C(=O)NCCCC)C1CCCCC1 (stereo unspecified)	none (no result: Rv3671c inh, UGM FP inh)
O=[N+]([O-])c1cc(-n2cnnn2)c(O)c([N+](=O)[O-])c1	GDH-TPI inh 31
CC(=O)Nc1ccc(S(=O)(=O)Nc2cc(C)cn(Cc3ccccc3)c2=O)cc1	FBA Mtb inh 69.6
C=CCN(C(=O)c1csnn1)C(C(=O)NCc1ccc(F)cc1)c1cccs1 (stereo unspecified)	none
COc1ccc(OC(C)C(=O)N(C)Cc2nc(-c3cccc(C)c3)no2)cc1 (stereo unspecified)	none
C=CCCC(=O)N1C[C@@H](CO)[C@@H](NC)C[C@H]1c1ccccc1Br	none (no result: Rv3671c inh, UGM FP inh, GDH-TPI inh)
Cc1nn(CC(=O)Nc2ccc(Cl)cc2Cl)c(=O)c2ccccc12	none
CCN(CC(=O)NCc1ccncc1)S(=O)(=O)c1ccccc1	none
Cc1nc(N/N=C/c2ccc(O)cc2O)cc(N2CCOCC2)n1	GDH-TPI inh 64
CCCCNc1c(-c2cccc(SC3CCCCC3)c2)nc2ccc(Cl)cn12	none
COc1ccc(C2=NOC(c3nnc(-c4ccccc4)o3)C2)cc1 (stereo unspecified)	none
COC(=O)Cn1c2ccccc2c2nc3ccccc3nc21	none (no result: Rv3671c inh)
COc1cccc2sc(Nc3nc(-c4ccncc4)cs3)nc12	GDH-TPI inh 38
O=C(/C=C/c1ccco1)Nc1ccc(-c2nc3ccccc3[nH]2)cc1	none
Oc1cccc(C=NNc2ccccn2)c1	none (no result: Rv3671c inh, UGM FP inh)
CN(C)C(=O)c1cn(-c2ccccc2)nc1-c1cc2ccccc2o1	none
COc1cccc(CN(C)Cc2cc(=O)oc3cc(O)c(Cl)cc23)c1	FBA Mtb inh 164
COc1ccccc1-c1coc2c(CN3CCC(C)CC3)c(O)ccc2c1=O	FBA Mtb inh 148.8
Cc1ccc(S(=O)(=O)N2CCOCC2)cc1NC(=O)CNCC1CCCCC1	none
COCCNc1nc(Nc2ccc(C(=O)OC)cc2)c2sccc2n1	GDH-TPI inh 31 (no result: Rv3671c inh, UGM FP inh)
COc1ccc(C(CNC(=O)c2cc3ccccc3cc2OC)N2CCCC2)cc1 (stereo unspecified)	GDH-TPI inh 34
Cc1cc(NS(=O)(=O)c2ccc(NC(=O)/C=C/c3ccco3)cc2)nc(C)n1	GDH-TPI inh 48
Cn1c(C(=O)NCc2ccccn2)cc2c(=O)n3ccccc3nc21	FBA Mtb inh 196
Cc1csc(NC(=O)/C=C/c2ccco2)n1	GDH-TPI inh 33
COCCCn1c(=NC(=O)c2ccccc2)c(C#N)cc2c(=O)n3cccc(C)c3nc21	FBA Mtb inh 174.0
COc1cc(OC)cc(C(=O)Nc2cc(-c3cn4cccnc4n3)ccc2C)c1	FBA Mtb inh active (no result: UGM FP inh)
CC(C)CC(=O)OC(C)(C)[C@@H]1Cc2c(ccc3ccc(=O)oc23)O1	FBA Mtb inh 181.6
COCc1nc(-c2ccc(-c3ccc(OC)cc3)nc2OC)no1	FBA Mtb inh active (no result: UGM FP inh)
O=C(O)CN1C(=O)/C(=C/c2ccccc2Cl)Oc2ccccc21	FBA Mtb inh 130
CCOc1ccc(N(CC(=O)N2CCCCCC2)S(=O)(=O)c2ccc(F)cc2)cc1	none
CNc1ccc(/C=C(\CCC(=O)O)c2nc3ccccc3s2)cc1[N+](=O)[O-]	GDH-TPI inh 35
CN(C)/C=C1\N=C(c2ccccc2)OC1=O	GDH-TPI inh 35
COc1cccc(CN(C)Cc2cc(=O)oc3c(C)c(C)ccc23)c1	none (no result: Rv3671c inh)
CC(=O)c1ccc(NC(=O)C(C)Sc2nnc(-c3ccncc3)n2C2CC2)cc1 (stereo unspecified)	none
Cc1nc2oc3c(NCc4ccccc4)ncnc3c2c2c1COC(C)(C)C2	none
CCOc1ccc(-c2cc(C)[n+](CCN3CCOCC3)c(-c3ccc(OCC)cc3)c2)cc1	GDH-TPI inh 41
CCOC(=O)Nc1ccc2c(COC(=O)CNS(=O)(=O)c3cccc(Br)c3)cc(=O)oc2c1	FBA Mtb inh 155.5
